Screens from PubChem BioAssay.
KLK7 zymogen act: proKLK7 (human) activation, primary screen; P49862; purified proKLK7, EDANS-DABCYL substrate fluorescence; 100% is mature enzyme control, 0% vehicle; activation, % at 7 µM; hit rate 0.9% among 370,000; AID 652039;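 active means activation above the mean of all tested compounds plus 3 SD, computed per campaign excluding outliers beyond control limits, cut at about 13% in these data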
Target sequence (P49862 whole entry, looked up): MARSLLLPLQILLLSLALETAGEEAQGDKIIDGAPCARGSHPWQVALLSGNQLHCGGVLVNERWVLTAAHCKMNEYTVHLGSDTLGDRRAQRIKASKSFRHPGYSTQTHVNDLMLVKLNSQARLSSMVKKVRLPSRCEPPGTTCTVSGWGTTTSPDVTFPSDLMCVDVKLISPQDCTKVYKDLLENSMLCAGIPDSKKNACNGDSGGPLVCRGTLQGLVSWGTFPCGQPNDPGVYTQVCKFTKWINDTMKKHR
GC-B act: GC-B (human) receptor activation; P20594; HEK293-GC-B cells, CNP EC30, cGMP TR-FRET; 0% at EC30 CNP, 100% saturating CNP; activation, % at 10 µM; hit rate 0.11% among 370,000; AID 1920062;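 active means activation at 10 µM reaching about 35% in either raw or pattern-adjusted values, limit read from the data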
NPR1 activator: GC-A (human) enzyme activation. P16066. HEK293 GC-A cells, cGMP TR-FRET, EC30 ANP; 0% at EC30 ANP, 100% saturating ANP. activation, % at 10 µM. hit rate 0.14% among 370,000; in the data active means activation above about 40%
HIF act: HIF pathway transcriptional activation | U2OS HRE-luciferase reporter, luminescence; normalized: DMSO 0%, desferrioxamine 100% | activation, % at 7.5 µM (by protocol) | hit rate 0.32% among 300,000;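 active means mean activation of at least 10% of the iron chelator positive control signal, with at least half of replicates also reaching 10%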
proKLK7 act conf: proKLK7 activation, confirmation. AID 686949. activation, % at 7 µM. hit rate 68% among 3,200. shares compounds with KLK7 zymogen act. purified proKLK7, EDANS-DABCYL substrate fluorescence; scaled: vehicle 0, mature enzyme 100;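 active means activation, as change over the incubation, above the mean of all tested compounds plus 3 SD, cut at about 13% in these data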
EDANS-DABCYL int: optically interferes with EDANS-DABCYL signal, flagging KLK7 hits | shares compounds with KLK7 zymogen act | EDANS-DABCYL substrate fluorescence interference, no enzyme, 4 h; solvent 0%, active enzyme control 100% | activation, % at 7 µM | hit rate 80% among 3,200 | AID 686952;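 active means activation above the all-compound mean plus 3 SD, ignoring values outside control-based bounds, cut at about 4.8% in these data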;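 further: value is the 4 h activation minus the activation read at time zero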
The depositor's hits bear a star; · = not tested or not shown. Shown are actives, neighbours in structure and some others; about 1.3% of the full set was active somewhere.

SMILES	KLK7 zymogen act	GC-B act	NPR1 activator	HIF act	proKLK7 act conf	EDANS-DABCYL int
Cc1cc2oc(=O)cc(CN3CCOCC3)c2cc1C	0	4	3	0	·	·
Oc1c(CN2CCCCC2)cc(Br)c2cccnc12	0	-2	-3	·	·	·
CC(=O)N1CCc2cc(Br)c(S(=O)(=O)CCC(=O)N3CCN(c4ccccn4)CC3)cc21	0	-2	3	·	·	·
C=CCN1[C@@H](Cc2ccccc2)COc2cc(F)ccc2S1(=O)=O	0	1	5	·	·	·
O=C(NC1CCCCN(Cc2cccc(Cl)c2)C1=O)C1CCCCC1 (stereo not given)	0	1	-1	·	·	·
COc1ccc(OC)c(NC(=O)c2cc(-c3ccc(F)cc3OC(C)C)n[nH]2)c1	0	-3	3	·	·	·
CN1CCN(S(=O)(=O)c2cccc(C(=O)Nc3sc4c(c3-c3nc5ccccc5[nH]3)CCCC4)c2)CC1	50*	3	3	1	-4	12*
COC(=O)c1cc(Cl)ccc1NCC(N)c1ccccc1 (stereo not given)	18*	-15	-23	·	-41	-40
CCOC(=O)c1oc2ccc(OC)cc2c1NC(=O)CN1CCN(C)CC1	16*	5	2	-1	-16	-12
O=C(NCc1ccccc1Cl)c1cccc(NC(=O)c2ccccc2)c1	0	-1	-3	1	·	·
OC1CCCN(Cc2c3ccccc3cc3ccccc23)C1 (stereo not given)	15*	-2	1	0	-2	-2
O=C(CCN1C(=O)c2ccccc2C1=O)NCc1ccc(F)cc1	-1	3	2	2	·	·
O=C(CSc1nnc(-c2ccccc2F)n1-c1ccccc1)c1ccc2ccccc2c1	-2	-2	-3	·	·	·
O=C1/C(=C/c2ccco2)Oc2c1ccc(O)c2CN1CCCCC1	14*	4	0	0	67*	73*
CC(C)CCNC(=O)c1cc(-c2ccco2)nc2ccccc12	13*	1	10	-1	-32	-60
CCOC(=O)c1c(NC(=O)CSc2nnc(-c3cccnc3)n2Cc2ccco2)sc(C)c1C	14*	-6	-8	-21	1	2
COc1ccc2[nH]c(=O)c(C(=O)O)cc2c1	19*	-2	1	-1	11	21*
Cc1cccc(NC(=S)NNC(=S)NC2CCCCC2)c1C	28*	7	1	1	1	-1
CC(COc1cccc([N+](=O)[O-])c1)CN1CCC(C(O)(c2ccccc2)c2ccccc2)CC1 (stereo not given)	0	-9	-18	·	·	·
COc1cccc2c(=O)ccoc12	2	3	1	0	·	·
Nc1c(C(=O)NCC2CCCO2)c2nc3ccccc3nc2n1-c1ccccc1 (stereo not given)	-34	4	6	-1	·	·
CC(NC(=O)OC(C)(C)C)C(=O)Oc1ccc2ccc(=O)oc2c1 (stereo not given)	89*	2	6	·	466*	445*
CN(Cc1ccccc1F)Cc1cc(=O)oc2cc(O)c(Cl)cc12	60*	4	6	0	68*	61*
Cc1coc2c1c(C)cc1oc(=O)c(CC(=O)N[C@@H](C)C(=O)O)c(C)c12	29*	-5	1	0	24*	27*
CCN(CC)CCNC(=O)c1cc2c(-c3cccc(OC)c3)nn(C)c2s1	24*	-19	-61	-41	6	6.9*
O=C1c2ccccc2NC(c2cccc(F)c2)N1Cc1ccco1 (stereo not given)	22*	-6	-8	0	-3	-8
CN(Cc1ccccc1F)C(=O)C1C2C=CC3(CN(Cc4ccccc4)C(=O)C13)O2 (stereo not given)	0	8	2	·	·	·
CCCCN(CC)C(=O)c1cc2cc3ccc(OC)cc3nc2o1	13*	7	7	5	-5	0
